Experimental data: PubChem BioAssay AID1159580 (chemical genetic matrix, 2015)
Among all 5,500 compounds or so, about 2,000 (36%) were called active. Another 18% or so got no clear call; they are omitted. Cut-off read from the data, not from the text of the source: active = normalized growth mostly below about 0.91 (no sharp cut-off); inconclusive = no clear call, values can overlap the other calls; inactive = mostly above about 0.92. This is one part of the list.

Test: chemical genetic growth profiling, strain panel (AID 1159580);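 note: tested at 20 µM; growth read once vehicle control cultures reached saturation at 30 °C; 1 = growth at the plate median or of vehicle wells; lower values mean less growth of the strain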
Conditions: S. cerevisiae deletion strains, growth OD

Measured: normalized growth

O=C1c2ccccc2O[C@@H](c2ccccc2)[C@@H]1NCc1ccccc1
active: locus YDL101C, strain DUN1, stronger effect = lower value 0.905 | locus YDL132W, strain cdc53, stronger effect = lower value 0.893 | locus YDR226W, strain ADK1, stronger effect = lower value 0.896 | locus YFR028C, strain CDC14, stronger effect = lower value 0.891 | locus YHR030C, strain SLT2, stronger effect = lower value 0.677 | locus YLR113W, strain HOG1, stronger effect = lower value 0.739 | locus YPL256C, strain CLN2, stronger effect = lower value 0.846
inactive: locus YAR019C, strain CDC15, stronger effect = lower value 0.915 | locus YBL105C, strain PKC1, stronger effect = lower value 0.916 | locus YBR135W, strain CKS1, stronger effect = lower value 0.922 | locus YBR136W, strain MEC1, stronger effect = lower value 0.921 | locus YBR160W, strain CDC28, stronger effect = lower value 0.922 | locus YDL017W, strain CDC7, stronger effect = lower value 0.915 | locus YDL028C, strain MPS1, stronger effect = lower value 0.919 | locus YDL108W, strain KIN28, stronger effect = lower value 0.929 | locus YDL214C, strain PRR2, stronger effect = lower value 0.867 | locus YDR052C, strain DBF4, stronger effect = lower value 0.914 | locus YDR054C, strain cdc34, stronger effect = lower value 0.879 | locus YDR477W, strain SNF1, stronger effect = lower value 0.853 | locus YER123W, strain YCK3, stronger effect = lower value 0.836 | locus YER133W, strain GLC7, stronger effect = lower value 0.836 | locus YFL009W, strain cdc4, stronger effect = lower value 0.894 | locus YFL029C, strain CAK1, stronger effect = lower value 0.909 | locus YFR003C, strain YPI1, stronger effect = lower value 0.916 | locus YFR019W, strain FAB1, stronger effect = lower value 0.894 | locus YGR040W, strain KSS1, stronger effect = lower value 0.85 | locus YGR052W, strain FMP48, stronger effect = lower value 0.856 | locus YGR092W, strain DBF2, stronger effect = lower value 0.844 | locus YHR079C, strain IRE1, stronger effect = lower value 0.839 | locus YHR082C, strain KSP1, stronger effect = lower value 0.906 | locus YHR205W, strain SCH9, stronger effect = lower value 0.905 | locus YIL147C, strain SLN1, stronger effect = lower value 0.915 | locus YJL095W, strain BCK1, stronger effect = lower value 0.751 | locus YJL128C, strain PBS2, stronger effect = lower value 0.874 | locus YJL157C, strain FAR1, stronger effect = lower value 0.835 | locus YJR016C, strain ILV3, stronger effect = lower value 0.906 | locus YJR066W, strain TOR1 (second series), stronger effect = lower value 0.76 | locus YJR066W, strain TOR1, stronger effect = lower value 0.864 | locus YKL048C, strain ELM1, stronger effect = lower value 0.897 | locus YKL067W, strain YNK1, stronger effect = lower value 0.89 | locus YKL101W, strain HSL1, stronger effect = lower value 0.899 | locus YKL193C, strain SDS22, stronger effect = lower value 0.905 | locus YKL203C, strain TOR2, stronger effect = lower value 0.918 | locus YLR133W, strain CKI1, stronger effect = lower value 0.89 | locus YLR403W, strain SFP1, stronger effect = lower value 0.834 | locus YML070W, strain DAK1, stronger effect = lower value 0.85 | locus YMR001C, strain CDC5, stronger effect = lower value 0.899 | locus YMR205C, strain PFK2 (second series), stronger effect = lower value 0.863 | locus YMR277W, strain FCP1, stronger effect = lower value 0.904 | locus YNL006W, strain LST8, stronger effect = lower value 0.915 | locus YNL020C, strain ARK1, stronger effect = lower value 0.88 | locus YNL161W, strain CBK1, stronger effect = lower value 0.903 | locus YNL183C, strain NPR1, stronger effect = lower value 0.92 | locus YNL207W, strain RIO2, stronger effect = lower value 0.89 | locus YNL222W, strain SSU72, stronger effect = lower value 0.923 | locus YNL307C, strain MCK1 (second series), stronger effect = lower value 0.895 | locus YOL078W, strain AVO1, stronger effect = lower value 0.903 | locus YOL136C, strain PFK27, stronger effect = lower value 0.863 | locus YOR061W, strain CKA2, stronger effect = lower value 0.849 | locus YOR119C, strain RIO1, stronger effect = lower value 0.89 | locus YOR231W, strain MKK1, stronger effect = lower value 0.887 | locus YOR329C, strain SCD5, stronger effect = lower value 0.911 | locus YPL031C, strain PHO85, stronger effect = lower value 0.841 | locus YPL153C, strain RAD53, stronger effect = lower value 0.846 | locus YPL204W, strain HRR25, stronger effect = lower value 0.825 | locus YPL209C, strain IPL1, stronger effect = lower value 0.918 | locus YPR025C, strain CCL1, stronger effect = lower value 0.922 | locus YPR106W, strain ISR1, stronger effect = lower value 0.909 | locus YPR111W, strain DBF20, stronger effect = lower value 0.911 | strain NNK1, stronger effect = lower value 0.891 | strain TSCII, stronger effect = lower value 0.885

Nc1ccc(N2C(=O)c3ccccc3C2=O)c(Cl)c1
inactive: locus YAL040C, strain CLN3, stronger effect = lower value 1.06 | locus YCL061C, strain MRC1 (second series), stronger effect = lower value 1.01 | locus YER002W, strain NOP16, stronger effect = lower value 0.974 | locus YGR078C, strain PAC10, stronger effect = lower value 0.98 | locus YJR075W, strain HOC1, stronger effect = lower value 1 | locus YNL153C, strain GIM3, stronger effect = lower value 0.995 | locus YNL175C, strain NOP13, stronger effect = lower value 0.958 | locus YNL197C, strain WHI3, stronger effect = lower value 0.935 | locus YNL224C, strain SQS1, stronger effect = lower value 0.94 | locus YNL322C, strain KRE1, stronger effect = lower value 0.986 | locus YOR083W, strain WHI5 (second series), stronger effect = lower value 1.02
